Mito fusion yeast: qHTS Assay for Small Molecule Inhibitors of Mitochondrial Division or Activators of Mitochondrial Fusion. S. cerevisiae fusion-defective mutant growth rescue, CellTiterGlo 48 h. Potency, µM (series often up to 46.1 µM), inactives show top-dose growth rescue (activation), actives largely listed as activators. 0.23% of 320,000 active. AID 485298, 2010; note: % of control where 0% means no effect; nearly all actives have a fitted effect of over 45% in size
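Compounds are tested for their ability to restore growth of mitochondrial fusion-defective yeast strains at non-permissive 37C in YPEG medium over 48 hours. Viability is quantified by luciferase luminescence.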
aSyn yeast inh: qHTS of alpha-syn Inhibitors | 0.14% of 370,000 active | Potency, µM (highest dose often 46.1 µM), without a hit: at the top dose growth rescue (activation), actives largely listed as activators | Yeast expressing alpha-synuclein, growth rescue, BacTiter-Glo, 24 h; note: % of control where 0% means no effect; nearly all actives have a fitted effect of over 65% in size
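Rescue of yeast growth: cells expressing toxic alpha-synuclein, induced in galactose at OD600 0.02, incubated with compound 24 h at 30 C. ATP luminescence quantified growth; inhibitors of toxicity appear as activators.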
TDP43 rescue: qHTS of TDP-43 Inhibitors; TDP-43 expressing yeast growth rescue, BacTiter-Glo, 24 h; Potency, µM (doses to about 46.1 µM), without a hit: top-dose growth rescue (activation), actives largely listed as activators; 1.8% of 410,000 active; AID 652104, 2013; note: % of control where 0% means no effect; nearly all actives have a fitted effect of over 50% in size
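Galactose-induced TDP-43 yeast, OD600=0.02, compound pinned; 24 hr, 30 deg C; BacTiter-Glo luminescence for growth. Inhibitors of TDP-43 toxicity read as activators.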
A-T KAP1 phos: qHTS Assay for Identifying a Potential Treatment of Ataxia-Telangiectasia; F2112 A-T fibroblasts, KAP-1 phosphorylation AlphaLISA; neocarzinostatin DNA damage 30 min before lysis; Potency, µM (top dose mostly 57.5 µM), for the others: top-dose activation, actives largely listed as activators; 0.19% of 320,000 active; note: % of control where 0% means no effect; nearly all actives have a fitted effect of over 45% in size
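hTERT-immortalized A-T patient fibroblasts (F2112), 500 cells/well in OPTI-MEM, 1% FBS, got compounds for 60 min, then NCS for 30 min at 37C. Lysates were then assayed for phospho-KAP-1 by AlphaLISA (anti-pKAP1 donor, anti-KAP1 acceptor beads), 6 hr at 25C.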
Glioma ERSR ind: qHTS for Inducers of the Endoplasmic Reticulum Stress Response (ERSR) in Human Glioma: qHTS; U87-MG GRP78 promoter luciferase reporter, 16 h; 0.02% of 420,000 active; Potency, µM, for the others: at the highest dose activation, hits mostly activators; note: series mostly up to about 76 µM; % of control where 0% means no effect; nearly all actives have a fitted effect of over 35% in size
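ERSR induction read as luciferase luminescence (Bright-Glo, 10 min at room temperature) in stably transfected human U87-MG glioma cells exposed to compounds for 16 h, using GRP78 as sensor.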
Abeta rescue: qHTS for compounds that reverse cellular toxicity of Amyloid beta (A-beta) peptide in yeast: Primary Screen | 0.063% of 410,000 active | yeast expressing A-beta42, growth rescue, OD600, 48 h; response scale: 0% DMSO, 100% iron-clioquinol control | Potency, µM (titrated, usually from 46.1 µM), most hits filed as activators; note: nearly all actives have a fitted effect of over 55% in size
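Yeast A-beta toxicity model in growth medium with pinned compounds, 48 h at 30 C; growth read as absorbance at 600 nm. Normalized to FeCl3/clioquinol equimolar mix (positive) and DMSO (negative).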
Starred values were filed as active, the others as inactive; i = inactive; ? = inconclusive; . = no result given; ! = not active in a repeat; [ ] = another dose, or the depositor's remark. Sampled rows, rich in hits. Any-hit rate of the full collection: about 2.1%. Calls come from the whole dose curve; as a rule, active = well fitted curve in the direction sought with a large enough effect; inconclusive = small, poorly fitted or top-dose-only effect, or another doubt; inactive = no such curve, though single readings can be large; an effect the other way counts as inactive or inconclusive. Potency is the fitted concentration of half-maximal effect.

SMILES | Mito fusion yeast | aSyn yeast inh | TDP43 rescue | A-T KAP1 phos | Glioma ERSR ind | Abeta rescue
C(=C\c1ccccc1)/CN1CCN(CCOC(c2ccccc2)c2ccccc2)CC1 | . | . | . | . | -6% | .
Cc1cc(C(=O)OCC(=O)Nc2ccc(F)cc2)c(C)n1C1CC1 | 10% | 29% | 35µM* | -6% | -4% | i
Cc1ccc(Cl)cc1N1CCN(c2ncnc3c2nc2n3CCCC2)CC1 | . | . | 14µM* | . | -4% | i
O=C(Oc1ccc2ccccc2c1)c1ccco1 | -2% | -8% | 11µM* | -3% | 4% | i
COC(=O)C1=C(c2ccc(-c3ccccc3)c(F)c2)C[C@@H]2CC[C@H]1N2C(=O)N1CCCC1 | 8% | -23% | 25µM* | 1% | -5% | i
COCCNC(=O)N1[C@H]2CC[C@@H]1C(C(=O)OC)=C(c1ccc(-c3ccccc3)c(F)c1)C2 | 13% | 16% | 18% | 3% | -4% | i
CCCc1cc(N2CCN(c3cccc(C)c3C)CC2)n2cnnc2n1 | . | . | 16µM* | . | -3% | i
Nc1c(C(=O)OCC2CCCO2)c2nc3ccccc3nc2n1Cc1cccs1 (stereo unspecified) | 1% | -7% | -3% | 24% | -4% | i
Cc1ccc2c(Cl)cc(Cl)c(O)c2n1 | . | ? | -38% | . | 28µM*! | i
COC(=O)C1=C(c2ccc(-c3ccccc3)c(F)c2)C[C@@H]2CC[C@H]1N2C(=O)N1CCC(O)CC1 | 28% | 0% | ? | 15% | -2% | i
Cc1cccc(NC(=O)Oc2ccc(Cl)c3cccnc23)c1 | . | 0% | ? | . | -1% | i
COc1cc(CC(C)N)c(OC)cc1Br (stereo unspecified) | . | . | . | . | -3% | .
COc1cc(O)c(C(=O)O)c(-c2cc(O)c(O)cc2C)c1 | -13% | 14µM* | 17% | 19% | 3% | ?
Nc1ccccc1C(=O)c1ccccc1 | 3% | -4% | 5% | 7% | -1% | i
Cc1[nH]c2ccccc2c1C(=O)CN1CC=C(c2ccccc2)CC1 | 2% | 0% | -5% | -4% | -2% | i
Nc1c(C(=O)NCC2CCCO2)c2nc3ccccc3nc2n1Cc1ccco1 (stereo unspecified) | ? | -1% | -7% | 20µM* | -3% | i
O=C(Nc1ccc(F)cc1F)c1cccn(Cc2ccccc2)c1=O | -1% | 5% | 1%[9.22 µM] | 7% | 1% | i
COC(=O)C1=C(c2ccc(-c3ccccc3)c(F)c2)C[C@@H]2CC[C@H]1N2C(=O)N1CCCCC1 | -6% | -21% | -1% | -11% | -6% | i
Nc1ccc(Br)cc1C(=O)c1ccccc1 | 12% | ? | 16µM* | -3% | -2% | i
O=C(Oc1ccc(Cl)cc1)N1CCOCC1 | 0% | 5% | 20µM* | 2% | -1% | i
COC(=O)C1=C(c2ccc(-c3ccccc3)c(F)c2)C[C@@H]2CC[C@H]1N2C(=O)N1CCOCC1 | 27% | -6% | 20µM* | 12% | -3% | i
COC(=O)C1(C(=O)OC)C[C@H](c2ccc(OC)cc2)N(Cc2ccccc2OC)[C@@H]1c1ccccc1 | . | ? | 5% | . | . | i
Cc1ccc(C(=O)Cn2c(-c3ccccc3)noc2=O)cc1 | -4% | 10% | ? | 2% | -3% | i
COc1cc(CCN)c(OC)cc1Br | . | . | . | . | -2% | .
O=C(C(=O)N1CC=C(c2ccccc2)CC1)c1c[nH]c2ccccc12 | ? | ? | 16µM* | 3% | -2% | i
SMILES | Mito fusion yeast | aSyn yeast inh | TDP43 rescue | A-T KAP1 phos | Glioma ERSR ind | Abeta rescue
Cn1c(O)c(C2=NNC(c3ccc(Cl)cc3)C2)c(=O)n(C)c1=O (stereo unspecified) | 0% | -12% | ? | 4% | -5% | 14µM*
Cc1ccc(F)cc1NC(=O)c1ccc(Cn2nc(N3CCN(c4ccccc4)CC3)ccc2=O)o1 | . | . | 25µM* | . | -5% | i
Cc1cccc(C)c1-n1nnnc1C(c1cccc2ccccc12)N1CCC(n2c(=O)[nH]c3ccccc32)CC1 (stereo unspecified) | . | -2% | 22µM* | . | -5% | i
COC(=O)C1=C(c2ccc(-c3ccccc3)c(F)c2)C[C@@H]2CC[C@H]1N2C(=O)NCC1CC1 | 20µM* | -1% | -29% | -21% | -2% | i
COC(=O)C1=C(c2cc3ccccc3s2)C[C@@H]2CC[C@H]1N2C(=O)NCc1ccc(F)cc1 | . | ? | 10µM* | . | -6% | i
Cc1cc(C(=O)OCC(=O)Nc2cccc(F)c2)c(C)n1C1CC1 | 11% | 10% | ? | -19% | 3% | i
CCCSc1cc(OC)c(CCN)cc1OC | . | . | . | . | -6% | .
COC(=O)C1=C(c2cc3ccccc3s2)C[C@@H]2CC[C@H]1N2C(=O)NCc1ccccc1 | . | 2% | ? | . | -4% | i
CCC1CC2CC3c4[nH]c5ccc(OC)cc5c4CCN(C2)C13 (stereo unspecified) | . | . | . | . | -5% | .
O=C(Nc1ccc(OC(=O)N2CCCC2)cc1)N1CCOCC1 | -5% | 3% | -11% | 0% | 5% | i
Nc1c(C(=O)NC2CCCC2)c2nc3ccccc3nc2n1CC1CCCO1 (stereo unspecified) | -6% | -2% | 13µM* | 25% | -5% | i
CN(C)C(=O)Oc1c(Cl)cc(Cl)c2cccnc12 | -4% | -3% | 19% | -1% | -3% | i
COC(=O)C1=C(c2ccc(OC(F)(F)F)cc2)C[C@@H]2CC[C@H]1N2C(=O)N1CCCCC1 | 22% | -22% | 35µM* | 16% | -4% | i
ClC1=C(Cl)C2(Cl)C3C(Cl)C=CC3C1(Cl)C2(Cl)Cl (stereo unspecified) | -3% | 5% | 6% | 40µM* | -1% | i
C[C@H]1[C@@H]2Cc3ccc(O)cc3[C@]1(C)CCN2C | . | . | . | . | -3% | .
O[N+]1=CC=CCC1=S.On1ccccc1=S.[Zn] | . | . | . | . | -12% | .
CC1(C)CC(N(CCc2ccccc2)Cc2ccccc2)CCO1 (stereo unspecified) | 6% | -4% | -8% | 25µM* | -3% | i
c1ccc2c(c1)CSc1ccccc1N2 | . | -5% | 20µM* | . | 5% | i
COC(=O)C1=C(c2ccc3ccccc3c2)C[C@@H]2CC[C@H]1N2C(=O)N1CCCCC1 | -7% | 0% | 20µM* | 14% | -7% | i
CS(=O)(=O)c1ccc(C(=O)C2C(=O)CCCC2=O)c([N+](=O)[O-])c1 | . | . | . | . | -5% | .
